Assay results: PubChem BioAssay AID1159580 (chemical genetic matrix, 2015)
Values joined by “and” are separate entries in the source; they are usually repeats but may differ in a detail not shown here. Identical values can stand only once. Among all 5,500 compounds or so, about 2,000 (36%) were called active. About 18% were inconclusive and are not listed. Rule as the data show it: active = normalized growth mostly below about 0.91 (no sharp cut-off); inconclusive = no clear call, values can overlap the other calls; inactive = mostly above about 0.92. The list shows a part of the results.

Assay: chemical genetic growth profiling, strain panel (AID 1159580);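 also: tested at 20 µM; growth read once vehicle control cultures reached saturation at 30 °C; 1 = growth at the plate median or of vehicle wells; lower values mean less growth of the strain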
Conditions: S. cerevisiae deletion strains, growth OD

Measured: normalized growth

CO[C@@]1(NC(=O)C(C(=O)O)c2ccc(O)cc2)C(=O)N2C(C(=O)O)=C(CSc3nnnn3C)CO[C@@H]21 (stereo partly specified)
inactive: locus YAL013W, strain DEP1, stronger effect = lower value 1.01 | locus YAL021C, strain ccr4, stronger effect = lower value 0.993 | locus YAL026C, strain drs2, stronger effect = lower value 1 | locus YAL030W, strain snc1, stronger effect = lower value 0.982 | locus YBL061C, strain skt5, stronger effect = lower value 0.979 | locus YBR021W, strain FUR4, stronger effect = lower value 0.998 | locus YBR023C, strain chs3, stronger effect = lower value 0.994 | locus YBR171W, strain sec66, stronger effect = lower value 0.984 | locus YBR229C, strain ROT2, stronger effect = lower value 1 | locus YBR231C, strain swc5, stronger effect = lower value 0.956 | locus YBR279W, strain paf1, stronger effect = lower value 0.995 | locus YCL011C, strain gbp2, stronger effect = lower value 0.955 | locus YCL016C, strain dcc1, stronger effect = lower value 0.955 | locus YCL029C, strain bik1, stronger effect = lower value 1.03 | locus YCL061C, strain MRC1, stronger effect = lower value 1 | locus YCL069W, strain vba3, stronger effect = lower value 0.991 | locus YCR088W, strain abp1, stronger effect = lower value 0.984 | locus YDL005C, strain med2, stronger effect = lower value 0.991 | locus YDL035C, strain GPR1, stronger effect = lower value 0.999 | locus YDL040C, strain nat1, stronger effect = lower value 0.989 | locus YDL074C, strain BRE1, stronger effect = lower value 1.03 | locus YDL101C, strain DUN1, stronger effect = lower value 1.01 | locus YDL134C, strain PPH21, stronger effect = lower value 1 | locus YDL185W, strain tfp1, stronger effect = lower value 1.03 | locus YDL192W, strain arf1, stronger effect = lower value 1.02 | locus YDR001C, strain nth1, stronger effect = lower value 0.977 | locus YDR069C, strain doa4, stronger effect = lower value 1.01 | locus YDR101C, strain arx1, stronger effect = lower value 1.01 | locus YDR137W, strain rgp1, stronger effect = lower value 0.98 | locus YDR150W, strain NUM1, stronger effect = lower value 1.02 | locus YDR159W, strain sac3, stronger effect = lower value 1.01 | locus YDR162C, strain NBP2, stronger effect = lower value 1 | locus YDR195W, strain ref2 1 | locus YDR297W, strain sur2, stronger effect = lower value 0.971 | locus YDR318W, strain mcm21, stronger effect = lower value 1.02 | locus YDR334W, strain swr1, stronger effect = lower value 0.942 | locus YDR335W, strain msn5, stronger effect = lower value 0.981 | locus YDR388W, stronger effect = lower value 1.02 | locus YDR392W, strain spt3, stronger effect = lower value 0.909 | locus YDR502C, strain sam2, stronger effect = lower value 1.01 | locus YEL003W, strain gim4, stronger effect = lower value 0.99 | locus YEL037C, strain rad23, stronger effect = lower value 0.988 | locus YEL061C, strain CIN8 (second series), stronger effect = lower value 0.982 | locus YEL061C, strain CIN8, stronger effect = lower value 1.01 | locus YER015W, strain faa2, stronger effect = lower value 0.982 | locus YER016W, strain bim1, stronger effect = lower value 1 | locus YER110C, stronger effect = lower value 1.02 | locus YER111C, strain swi4, stronger effect = lower value 0.983 | locus YER155C, strain BEM2 (second series), stronger effect = lower value 0.993 | locus YER155C, strain BEM2, stronger effect = lower value 1.01 | locus YER167W, strain BCK2, stronger effect = lower value 1 | locus YFR010W, strain ubp6, stronger effect = lower value 0.996 | locus YGL078C, strain dbp3, stronger effect = lower value 0.998 | locus YGL086W, strain mad1, stronger effect = lower value 1.01 | locus YGL167C, strain pmr1, stronger effect = lower value 0.987 | locus YGL173C, strain kem1, stronger effect = lower value 0.992 | locus YGL227W, strain vid30, stronger effect = lower value 0.99 | locus YGL240W, strain doc1, stronger effect = lower value 0.987 | locus YGL248W, strain PDE1, stronger effect = lower value 1.01 | locus YGL253W, strain hxk2, stronger effect = lower value 0.996 | locus YGR078C, strain PAC10, stronger effect = lower value 1.02 | locus YGR135W, strain pre9, stronger effect = lower value 1 | locus YGR229C, strain SMI1, stronger effect = lower value 1 | locus YGR252W, strain gcn5, stronger effect = lower value 0.93 | locus YHR013C, strain ard1, stronger effect = lower value 0.962 | locus YHR027C, strain rpn1, stronger effect = lower value 0.964 | locus YHR030C, strain SLT2, stronger effect = lower value 1.01 and 0.97 | locus YHR079C, strain IRE1 (second series), stronger effect = lower value 1.02 | locus YHR079C, strain IRE1, stronger effect = lower value 0.99 | locus YHR094C, strain hxt1, stronger effect = lower value 1.02 | locus YHR129C, strain ARP1, stronger effect = lower value 1 | locus YHR142W, strain chs7, stronger effect = lower value 0.974 | locus YHR200W, strain rpn10, stronger effect = lower value 1.02 | locus YIL066C, strain RNR3, stronger effect = lower value 1.02 | locus YIL073C, strain SPO22, stronger effect = lower value 1.04 | locus YIL125W, strain kgd1, stronger effect = lower value 1.01 | locus YIR030C, strain dcg1, stronger effect = lower value 1.02 | locus YJL092W, strain hpr5, stronger effect = lower value 0.983 | locus YJL095W, strain BCK1 (second series), stronger effect = lower value 0.982 | locus YJL095W, strain BCK1, stronger effect = lower value 1.01 | locus YJL115W, strain asf1, stronger effect = lower value 0.96 | locus YJL129C, strain trk1, stronger effect = lower value 0.999 | locus YJL134W, strain LCB3, stronger effect = lower value 1 | locus YJL154C, strain vps35, stronger effect = lower value 0.975 | locus YJL164C, strain tpk1, stronger effect = lower value 0.989 | locus YJL166W, strain qcr8, stronger effect = lower value 0.951 | locus YJL168C, strain set2, stronger effect = lower value 1.02 | locus YJL187C, strain SWE1 (second series), stronger effect = lower value 1.02 | locus YJL187C, strain SWE1, stronger effect = lower value 0.986 | locus YJR043C, strain POL32, stronger effect = lower value 1.01 | locus YJR066W, strain TOR1, stronger effect = lower value 0.918
